The results in this text go back to PubChem BioAssay.

Assay [1] has as its target 6-phosphogluconate dehydrogenase, decarboxylating (Homo sapiens) (UniProt P52209). Description: inhibition of human phosphogluconate dehydrogenase – biochemical, recombinant enzyme, NADPH absorbance, primary screen (AID 1159550). Conditions: recombinant 6PGD, NADPH absorbance 341 nm; at 10 µM; stronger effect = higher value.
The nature of assay [2]: EMT-state selective cytotoxicity in co-culture – imaging, PC-3E GFP, TEM4-18 mCherry, primary screen (AID 1345086;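 active means compounds killing one labelled cell type while sparing the other, by normalised counts and ratio limits, not self-fluorescent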;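 on all read-outs here: cells exposed to compound for 72 h before imaging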;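 on red/green cell ratio (normalised): normalised mesenchymal count divided by normalised epithelial count so high means epithelial killing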). Particulars: PC-3E GFP / TEM4-18 mCherry co-culture, imaging cell counts, at 1 µM; for red/green cell ratio (normalised): actives lie on both sides.
The nature of assay [3]: viability loss with induced miR-34 in A549 – imaging, A549 dox-inducible miR-34, nuclei and caspase counts, primary screen (AID 1347080;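 active means compounds whose cell count with miR-34 switched on is under 0.7 times the count with it off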). Particulars: A549 miR-34 inducible, Hoechst nuclei count, 48 h.
For assay [4], the target named is NAD(+) hydrolase SARM1 (Homo sapiens) (UniProt Q6SZW1). The assay is described as follows: blocking NAD cleavage by SARM1 SAM-TIR – cell lysate, NAD-Glo luminescence (AID 1508614;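 active means compound whose remaining NAD level is above about 45 nM, limit read from the data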). Particulars: SAM-TIR HEK293T lysate NADase, at 1 µM, stronger effect = higher value.
Chain of NAD(+) hydrolase SARM1 (Homo sapiens) (Q6SZW1 whole entry, looked up, the tested form may be a part): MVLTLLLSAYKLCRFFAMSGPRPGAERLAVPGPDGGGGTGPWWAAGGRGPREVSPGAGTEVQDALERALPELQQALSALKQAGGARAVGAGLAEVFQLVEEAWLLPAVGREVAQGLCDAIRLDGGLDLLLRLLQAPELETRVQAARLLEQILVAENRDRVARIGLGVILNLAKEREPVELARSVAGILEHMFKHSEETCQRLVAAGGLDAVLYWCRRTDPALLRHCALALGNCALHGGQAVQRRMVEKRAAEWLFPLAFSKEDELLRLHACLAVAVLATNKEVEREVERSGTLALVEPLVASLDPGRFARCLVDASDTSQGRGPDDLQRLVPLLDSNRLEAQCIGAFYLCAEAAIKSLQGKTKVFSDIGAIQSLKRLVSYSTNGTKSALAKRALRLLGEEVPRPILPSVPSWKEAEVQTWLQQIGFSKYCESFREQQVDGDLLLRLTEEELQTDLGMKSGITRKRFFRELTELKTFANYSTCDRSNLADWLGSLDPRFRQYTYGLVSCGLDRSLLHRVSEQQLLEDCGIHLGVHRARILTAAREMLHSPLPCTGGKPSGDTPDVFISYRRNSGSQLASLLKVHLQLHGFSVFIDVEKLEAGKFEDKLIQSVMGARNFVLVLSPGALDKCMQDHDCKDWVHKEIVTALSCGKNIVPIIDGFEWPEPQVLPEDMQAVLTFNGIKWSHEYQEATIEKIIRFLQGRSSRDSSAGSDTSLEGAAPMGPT
The target of assay [5] is Mitogen-activated protein kinase 7 (Homo sapiens) (UniProt Q13164). Description: Gal4-ERK5 driven luciferase induction – cell-based, HTS, primary screen (AID 1508626;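 active means luciferase signal above three times the same-plate solvent-only control wells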;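 further: luciferase driven by Gal4-ERK5 fusion binding five Gal4 sites before minimal TATA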). Conditions: HeLa Gal4-ERK5 transactivation, 18 h, at 5 µM, stronger effect = higher value.
Chain of Mitogen-activated protein kinase 7 (Homo sapiens) (Q13164 whole entry, looked up, the tested form may be a part): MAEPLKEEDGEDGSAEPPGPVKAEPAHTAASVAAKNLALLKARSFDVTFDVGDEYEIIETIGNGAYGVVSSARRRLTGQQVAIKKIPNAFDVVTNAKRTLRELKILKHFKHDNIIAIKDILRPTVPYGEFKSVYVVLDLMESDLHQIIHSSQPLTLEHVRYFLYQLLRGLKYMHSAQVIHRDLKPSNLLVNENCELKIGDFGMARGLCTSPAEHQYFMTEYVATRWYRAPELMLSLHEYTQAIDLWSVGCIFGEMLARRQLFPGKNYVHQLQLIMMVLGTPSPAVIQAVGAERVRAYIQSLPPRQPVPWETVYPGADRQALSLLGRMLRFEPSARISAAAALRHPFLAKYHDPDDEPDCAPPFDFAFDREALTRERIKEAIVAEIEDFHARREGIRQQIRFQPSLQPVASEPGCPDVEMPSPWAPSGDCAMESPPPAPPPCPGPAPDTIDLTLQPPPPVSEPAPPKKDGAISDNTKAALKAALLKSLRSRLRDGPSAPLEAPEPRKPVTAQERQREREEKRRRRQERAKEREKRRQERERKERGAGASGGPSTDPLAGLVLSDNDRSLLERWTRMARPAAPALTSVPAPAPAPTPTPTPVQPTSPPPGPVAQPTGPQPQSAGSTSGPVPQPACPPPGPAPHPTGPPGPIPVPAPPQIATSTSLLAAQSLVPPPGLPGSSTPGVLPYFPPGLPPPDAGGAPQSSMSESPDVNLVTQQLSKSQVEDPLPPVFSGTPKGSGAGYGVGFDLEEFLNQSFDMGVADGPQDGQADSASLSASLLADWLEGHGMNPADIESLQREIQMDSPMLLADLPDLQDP
The nature of assay [6]: blockers of polyQ-driven CASP3 activation – cell-based (AID 1583). Particulars: polyglutamine-induced caspase-3 activation, cell assay; stronger effect = higher value;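 tested at 10 µM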.
Assay [7] in a line: yeast 75Q aggregation reduction – 75Q-TubU reporter (AID 1593). Particulars: Yeast 75Q polyglutamine aggregation reporter.
A short description of assay [8]: restoration of touch response, mutant HTT neurons – whole organism, C. elegans mechanosensory neurons, N-terminal huntingtin (AID 1599). Particulars: C. elegans polyQ-huntingtin mechanosensory neurons, stronger effect = higher value.
A short description of assay [9]: blockers of cytochrome c efflux from mitochondria – biochemical, purified mitochondria (AID 1603).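 Further: mouse liver mitochondria challenged with calcium chloride; signal normalized to the plate average as 100%.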 Conditions: stronger effect = lower value.
The nature of assay [10]: polyglutamine aggregate formation blockers (AID 1604). Particulars: polyglutamine-induced protein aggregation inhibition assay; stronger effect = higher value; tested at 2.5 µM.
Assay [11] in a line: glutamate transport activators, MN-1 cells, MN-1 cell line (AID 1612).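 Further: tested at 1 µM final; 0% = mean of DMSO vehicle wells on each plate; positive means more glutamate uptake than control and negative means less.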 Particulars: MN-1 motor neuron cells, stronger effect = higher value.
Assay [12] can be described thus: 75Q-TubH aggregate inhibition, S. cerevisiae, yeast (AID 1616). Particulars: S. cerevisiae 75Q-TubH polyglutamine aggregation suppression; stronger effect = higher value.
Assay [13] in a line: P. berghei load reduction in hepatocytes – cell-based, HepG2, luciferase luminescence, HepG2 viability, primary screen (AID 624349; in the data active means parasite load remaining mostly below about 12%, no sharp cut-off; inactive means mostly above about 10%;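 further: 100% = mean of DMSO negative control wells on the same plate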). Particulars: P. berghei liver stage in HepG2, luciferase luminescence, concentration not given here; parasite load remaining: stronger effect = lower value; viability: measured here: HepG2 viability without parasites.
Assay [14] relates to Aerobactin synthetase IucA (Klebsiella pneumoniae hvKP1). Description: IucA enzyme inhibition, primary screen, biochemical, Spectrum library (AID 1346200; call rule not given here;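 further: 100% = wells without compound and 0% = wells lacking enzyme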). Conditions: malachite green pyrophosphate, A620, at 8 µM, stronger effect = lower value.
Assay [15] is described as follows: GFP-Q80 aggregate reduction, neuronal-like cells, cell-based, NGF-treated PC12, GFPQ80 (AID 1614).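 Further: lower means fewer inclusions and 0 means no inclusions at all.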 Conditions: PC12 NGF-treated GFP-polyQ80 inclusion reduction.
For assay [16], the target named is ATP-dependent translocase ABCB1 (Homo sapiens) (UniProt P08183). The assay is described as follows: P-glycoprotein substrate transport blockade – cell-based (AID 377; in the data active means fluorescence slope change above about 50%). Conditions: MDR1-expressing cells, fluorescent substrate accumulation slope; stronger effect = higher value; concentration not given here.
Chain of ATP-dependent translocase ABCB1 (Homo sapiens) (P08183 whole entry, looked up): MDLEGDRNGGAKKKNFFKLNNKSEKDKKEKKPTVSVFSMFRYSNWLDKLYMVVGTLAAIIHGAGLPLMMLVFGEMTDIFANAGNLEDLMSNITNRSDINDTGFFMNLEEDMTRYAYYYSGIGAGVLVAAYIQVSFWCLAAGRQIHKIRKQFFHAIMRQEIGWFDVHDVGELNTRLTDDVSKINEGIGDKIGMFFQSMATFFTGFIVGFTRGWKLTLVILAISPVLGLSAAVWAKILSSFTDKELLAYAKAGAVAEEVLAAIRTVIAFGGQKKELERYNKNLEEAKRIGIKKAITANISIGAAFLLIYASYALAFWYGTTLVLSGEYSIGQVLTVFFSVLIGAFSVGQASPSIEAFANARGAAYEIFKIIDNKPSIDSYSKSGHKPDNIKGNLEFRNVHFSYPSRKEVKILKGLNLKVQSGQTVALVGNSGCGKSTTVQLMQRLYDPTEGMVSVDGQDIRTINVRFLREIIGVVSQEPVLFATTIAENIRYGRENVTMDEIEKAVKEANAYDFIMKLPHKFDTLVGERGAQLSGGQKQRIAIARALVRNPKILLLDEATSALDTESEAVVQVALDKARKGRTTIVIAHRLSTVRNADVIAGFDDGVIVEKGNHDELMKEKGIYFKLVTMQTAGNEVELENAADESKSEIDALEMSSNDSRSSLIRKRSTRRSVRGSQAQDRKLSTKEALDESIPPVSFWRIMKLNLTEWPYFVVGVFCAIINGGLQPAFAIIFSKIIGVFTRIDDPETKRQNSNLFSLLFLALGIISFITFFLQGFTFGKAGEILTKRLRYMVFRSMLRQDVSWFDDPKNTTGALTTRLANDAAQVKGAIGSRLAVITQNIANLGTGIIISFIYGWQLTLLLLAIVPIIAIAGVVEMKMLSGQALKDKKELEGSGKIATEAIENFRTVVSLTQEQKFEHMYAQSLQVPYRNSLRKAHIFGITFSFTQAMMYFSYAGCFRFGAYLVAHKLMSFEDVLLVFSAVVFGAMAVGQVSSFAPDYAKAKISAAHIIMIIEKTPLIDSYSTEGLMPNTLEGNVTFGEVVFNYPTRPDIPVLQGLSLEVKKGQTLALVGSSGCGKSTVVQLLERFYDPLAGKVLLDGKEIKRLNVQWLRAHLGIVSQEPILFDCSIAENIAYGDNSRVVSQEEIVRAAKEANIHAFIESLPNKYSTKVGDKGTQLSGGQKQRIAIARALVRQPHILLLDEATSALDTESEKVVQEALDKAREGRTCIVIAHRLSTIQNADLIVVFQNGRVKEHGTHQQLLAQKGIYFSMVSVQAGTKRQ
Where [17] appears, read: measured here: epithelial PC-3E GFP cell survival.
Where [18] appears, read: measured here: mesenchymal TEM4-18 mCherry cell survival.

Results filed as inconclusive are left out. For some assays here: Results with a measured potency or affinity are listed apart. The source made the active and inactive calls.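 How the source made its calls, unless noted: active means at least 20% inhibition of 6-phosphogluconate dehydrogenase activity; inactive means the rest.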

Chain of 6-phosphogluconate dehydrogenase, decarboxylating (Homo sapiens) (P52209 whole entry, looked up): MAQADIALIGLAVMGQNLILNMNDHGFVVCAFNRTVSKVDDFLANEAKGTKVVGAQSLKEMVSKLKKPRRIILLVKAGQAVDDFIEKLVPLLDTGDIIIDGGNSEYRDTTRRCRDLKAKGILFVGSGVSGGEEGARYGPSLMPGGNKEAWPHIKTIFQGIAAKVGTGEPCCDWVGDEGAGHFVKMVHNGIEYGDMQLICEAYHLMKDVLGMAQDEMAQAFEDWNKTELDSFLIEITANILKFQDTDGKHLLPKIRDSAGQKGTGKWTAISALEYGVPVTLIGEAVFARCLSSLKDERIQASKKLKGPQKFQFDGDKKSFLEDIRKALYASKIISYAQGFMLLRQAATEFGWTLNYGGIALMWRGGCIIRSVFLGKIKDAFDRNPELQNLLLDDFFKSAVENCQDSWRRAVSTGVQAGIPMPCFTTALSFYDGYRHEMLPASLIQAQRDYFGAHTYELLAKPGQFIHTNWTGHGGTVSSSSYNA

A word on the inhibition: it is the relative decrease from the control value, in per cent. In the case of `CNC(=O)Oc1ccccc1OC(C)C`, the inhibition in assay [1] was -1.91% (inactive). In assay [2], the red/green cell ratio (normalised) is 1 (inactive). Moreover, the results for the normalised cell number in [2] (setting [17]) and in assay [2] (setting [18]) were 1.06 and 1.05, respectively. For the same molecule, the fold change in [3] (stronger effect = lower value) is 0.96 (inactive); in [3] (measured here: relative caspase fold change +Dox/-Dox), 0.908. The cell count in [3] (measured here: total cells with miR-34 induction, stronger effect = lower value) was 8560; in assay [3] (measured here: total cells without miR-34 induction), 8930. Besides, the remaining NAD in assay [4] was 10 nM (inactive). In addition, in [5], the luciferase signal is 88 AU (inactive).

What is called viability is a per cent measure of how many cells are alive, often set against a control. Regarding `C=CCc1ccc2c(c1)OCO2`, the inhibition in assay [6] is -35.5%; in [1], 7.49% (inactive). The molecule also returned a score in [7] of 0.7. Also, in assay [8], the rescue above control was -4.01. The cytochrome c release ratio in assay [9] was determined as 0.78. Further, the inhibition of aggregation in [10] amounted to 27.9%. In assay [11], this molecule displayed a glutamate uptake change of 1.11%. Also, the aggregation suppression score in assay [12] was determined as 0.706. In addition, the parasite load remaining in assay [13] is 147% (inactive). Besides, the viability in assay [13] amounted to 87.4%. Also, the red/green cell ratio (normalised) in assay [2] is 0.79 (inactive). The normalised cell number was 1.31 in assay [2] (setting [17]) and 1.03 in [2] (setting [18]). In [14], the activity remaining was 124% (inactive). Further, the luciferase signal in [5] was 40 AU (inactive).

Regarding `C=C(C)[C@@H]1[C@H]2OC(=O)[C@@H]1[C@]1(O)C[C@H]3O[C@]34C(=O)O[C@H]2[C@]14C`, the results for the inhibition in [6] and in assay [1] were -31.3% and 2.77% (inactive), respectively. The molecule further showed a score in assay [7] of 1.33. Also, the rescue above control in assay [8] came to 6.9. In addition, in assay [9], the cytochrome c release ratio amounted to 0.8. Also, the inhibition of aggregation in [10] amounted to 48.7%. This molecule returned a glutamate uptake change in [11] of 1.09%. In [15], this molecule had an inclusion score of 2. Also, the aggregation suppression score in assay [12] was determined as 1.46. The red/green cell ratio (normalised) in assay [2] is 1.08 (inactive). Besides, the normalised cell number in assay [2] (setting [17]) stood at 0.99; in assay [2] (setting [18]) it was 1.06. For the same molecule, in assay [5], the luciferase signal was 76 AU (inactive).

In the case of `CC(C)N(C(=O)SCC(Cl)=C(Cl)Cl)C(C)C`, the inhibition in assay [1] is 4.75% (inactive). Also, the activity remaining in assay [14] is 102% (inactive).

As to `C=C1C2CC[C@@]3(C)[C@H](c4ccoc4)OC(=O)C[C@]13O[C@H]1CC(=O)C(C)(C)[C@H](C(OC(C)=O)C(=O)OC)[C@@]21C` (some centres undefined), the inhibition in assay [1] was 6.78% (inactive). Further, in assay [14], the activity remaining is 88.1% (inactive).

In the case of `Oc1c(Cl)c(Cl)c(Cl)c(Cl)c1Cl`, in [1], the inhibition was 4.09% (inactive). In addition, the red/green cell ratio (normalised) in assay [2] was 0.88 (inactive). The results for the normalised cell number in assay [2] (setting [17]) and in [2] (setting [18]) were 1.25 and 1.1, respectively. Also, the luciferase signal in [5] is 480 AU (active).

For the molecule `CNc1ccccc1C(=O)O`, the inhibition in assay [1] is 18.3% (inactive). In addition, the red/green cell ratio (normalised) in assay [2] is 0.85 (inactive). The normalised cell number is 1.13 in assay [2] (setting [17]) and 0.95 in assay [2] (setting [18]). Also, the luciferase signal in [5] was 76 AU (inactive).

In the case of `N#C/C(=C\c1ccc(O)cc1)C(=O)O`, the values for the inhibition in [6] and in assay [1] were -8.72% and 0.31% (inactive), respectively. In [7], this molecule returned a score of 1.56. This molecule came in with a rescue above control in assay [8] of -7.23. In addition, the cytochrome c release ratio in [9] turned out to be 0.76. Besides, the inhibition of aggregation in assay [10] was -4.76%. This molecule returned a glutamate uptake change in assay [11] of 12%. In [15], this molecule had an inclusion score of 2. The molecule further gave an aggregation suppression score in [12] of 1.17. For the same molecule, in assay [2], the red/green cell ratio (normalised) was 0.79 (inactive). Moreover, the normalised cell number in assay [2] (setting [17]) stood at 1.25; in assay [2] (setting [18]) it was 0.99. Moreover, the luciferase signal in [5] was 144 AU (inactive).

As for `c1ccc2c(c1)[nH]c1cnccc12`, in assay [16], the fluorescence slope change was 73% (active). Moreover, the inhibition in assay [1] is 1.67% (inactive). Also, in assay [2], the red/green cell ratio (normalised) was 1 (inactive). Also, the normalised cell number in [2] (setting [17]) and in [2] (setting [18]) was 0.91 each time. Further, the activity remaining in [14] is 105% (inactive). Also, the luciferase signal in [5] is 44 AU (inactive).

As to `NCC(N)C(=O)c1ccccc1` (centres undefined), in assay [1], the inhibition was -14.8% (inactive). Also, in assay [14], the activity remaining was 109% (inactive).
